Screens as filed in PubChem BioAssay.
DRV1 agonist – activates human resolvin D1 receptor GPR32; AID 1346428; 2.5% of 48,000 active; CHO-K1 GPR32 beta-arrestin PathHunter luminescence, 90 min; zero percent set by DMSO-only wells; activation, % at 76.9 µM; O75388;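 active = activation of at least 60% and not above a set upper limit, about 1 call in 100 departs from these limits; inconclusive = activation of 40% to 60%, or above that upper limit; inactive = activation under 40%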
Target sequence (O75388 whole entry, looked up): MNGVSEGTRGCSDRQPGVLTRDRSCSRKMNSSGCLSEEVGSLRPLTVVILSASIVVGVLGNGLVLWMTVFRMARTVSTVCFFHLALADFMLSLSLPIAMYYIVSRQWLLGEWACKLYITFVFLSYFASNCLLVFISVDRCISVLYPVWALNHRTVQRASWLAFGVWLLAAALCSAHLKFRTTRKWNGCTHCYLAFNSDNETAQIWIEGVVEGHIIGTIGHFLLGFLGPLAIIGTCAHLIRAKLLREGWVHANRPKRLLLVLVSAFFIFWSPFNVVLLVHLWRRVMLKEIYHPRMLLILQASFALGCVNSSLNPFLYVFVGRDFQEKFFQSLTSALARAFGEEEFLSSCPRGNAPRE
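PathHunter beta-arrestin recruitment in CHO-K1 cells stably expressing ProLink-tagged GPR32. Cells were exposed to compound for 90 min at 37 C, then chemiluminescence was read after 1 h detection at ambient temperature; DMSO served as basal control.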
NTMT1 inh – inhibitors of human N-terminal methyltransferase NTMT1. Q9BV86. NTMT1 MTase-Glo SAH luminescence, purified enzyme. Potency, µM (titrated, usually from 114 µM), hits mostly inhibitors. AID 1645870. 2.5% of 59,000 active; note: nearly all actives have a fitted effect of over 65% in size
OvCa metastasis – ovarian cancer metastasis inhibition, 3D TME model. SKOV3ip1-GFP adhesion/invasion on 3D omental model, fluorescence. Potency, µM (series often up to 45.8 µM), most hits filed as inhibitors. 0.1% of 46,000 active; note: nearly all actives have a fitted effect of over 65% in size
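Primary human omental fibroblast/mesothelial 3D culture pre-formed 48 h. SKOV3ip1-GFP cells added with compounds (0.36-46 umol/L), incubated 2 h RT/16 h 37 C, fixed; GFP cells quantified at 488/509 nm.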
FH mod – Identification of activators of human fumarate hydratase by quantitative high-throughput screening. Fumarate hydratase, mitochondrial (Homo sapiens), P07954. FH coupled MDH/diaphorase resazurin fluorescence, 15 min. Potency, µM (highest dose often 79.9 µM), most hits filed as inhibitors. 0.22% of 54,000 active. AID 1347055, 2019; note: the screen sought activators but most active calls are inhibition curves; nearly all actives have a fitted effect of over 45% in size
Of the large screens only hits and unclear results are named; the others gave an inactive call; ! = a repeat was not active. Compounds with a hit are over-represented: about 3.8% of the library has one in this group of screens. Unless noted, calls come from the whole dose curve; as a rule, active = well fitted curve in the direction sought with a large enough effect; inconclusive = small, poorly fitted or top-dose-only effect, or another doubt; inactive = no such curve, though single readings can be large; an effect the other way counts as inactive or inconclusive.

CC(Cc1ccc(O)c(O)c1)(NN)C(=O)O (stereo not drawn)	NTMT1 inh 14µM! (no result: DRV1 agonist)
Cc1c(/C=C(\C#N)C(=O)Nc2cccc(Cl)c2)c2ccccc2n1Cc1ccccc1	none
COc1cccc(CNC(=O)Cn2c(SCC(=O)Nc3ccc(F)cc3)nc3ccccc32)c1	NTMT1 inh inconclusive
CCCCC(=O)N1CCN(c2nc3c(C)c(C)ccc3s2)CC1	DRV1 agonist 69
CCC1Oc2ccccc2N(CC(=O)NCc2ccc(C)cc2)C1=O (stereo not drawn)	none
COc1ccc(N(Cc2cccs2)C(=O)COc2ccc([N+](=O)[O-])cc2)cc1	none
CCCOc1ccc(C(=O)Nc2cc(-c3nc4cc(C)cc(C)c4o3)ccc2C)cc1	none
Cc1cc(F)ccc1NC(=O)c1sc2nc(-c3cccs3)ccc2c1N	DRV1 agonist 67
O=C(CSc1oc(-c2ccco2)nc1S(=O)(=O)c1ccc(Cl)cc1)c1ccc(Cl)cc1	NTMT1 inh 79µM
O=C(Nc1ccc(Br)cc1F)N1CCC(CN2CCCC2)CC1	none
CCC1Oc2ccc(C)cc2N(CC(=O)NCc2ccc(OC)cc2)C1=O (stereo not drawn)	DRV1 agonist 64
O=C(c1ccc2c(c1)N(Cc1ccc(F)cc1)C(=O)c1ccccc1S2=O)N1CCOCC1 (stereo not drawn)	none
CCOc1ccc(Nc2ncnc3c2nc2n3CCCC2)cc1	NTMT1 inh inconclusive
O=C(NCc1ccc(F)cc1)c1cc2c(s1)-c1ccccc1SC2	none
Cc1cc(C)c(S(=O)(=O)NCCc2sc(-c3cccnc3)nc2C)c(C)c1	DRV1 agonist 69
CC(C)CN(CCCNC(=O)c1cc(=O)[nH]c2ccc(S(=O)(=O)N3CCCC3)cc12)CC(C)C	NTMT1 inh inconclusive
Cc1cccc(CNc2ccnc(-c3ccccc3F)n2)c1	none (no result: DRV1 agonist, OvCa metastasis, FH mod)
Cc1nn(C(=O)c2ccccc2)c(C)c1Sc1ccc(Cl)cc1	DRV1 agonist 107, OvCa metastasis inconclusive, FH mod inconclusive
Cc1ccc(C)c(CNC(=O)c2cnc3sc(N4CCCC4)nn3c2=O)c1	none
CCN(CC)S(=O)(=O)c1ccc2c(c1)N(CC(=O)Nc1ccc(Cl)cc1)C(=O)C1CCCN21 (stereo not drawn)	none
COc1cc(C(=O)N2CCC(c3nc4ccccc4s3)CC2)cc(OC)c1OC	DRV1 agonist inconclusive
CC(C)c1ccc(Nc2ncnc3c2nc2n3CCCC2)cc1	NTMT1 inh 79µM
Nc1c(C(=O)Nc2ccc(C(=O)O)cc2)sc2nc3c(cc12)CCCC3	NTMT1 inh 25µM
Cc1[nH]c(C=C2C(=O)Nc3ccc(S(=O)(=O)Cc4c(Cl)cccc4Cl)cc32)c(C)c1C(=O)N1CCC[C@H]1CN1CCCC1	NTMT1 inh 6.8µM (no result: DRV1 agonist)
O=C(NCc1ccccc1)c1cc(Sc2cccc(Cl)c2)nc2ccccc12	none
O=c1[nH]c2cccc(N3CCN(Cc4ccc(-c5ccccc5)cc4)CC3)c2o1	none (no result: DRV1 agonist, OvCa metastasis)
CCOc1ccc(NC(=O)CSc2nnc(CNC(=O)C34CC5CC(CC(C5)C3)C4)n2CC)cc1	NTMT1 inh 89µM
O=c1c2oc3ccccc3c2n(Cc2ccc(F)cc2)c(=O)n1Cc1ccco1	none
CCc1ccc(-c2nc(CS(=O)CC(=O)NCc3ccc(F)cc3)c(C)o2)cc1 (stereo not drawn)	NTMT1 inh 89µM
O=C(NCCCN1CCN(c2ccccc2F)CC1)c1ccc2nc(N3CCCCC3)sc2c1	NTMT1 inh inconclusive
O=C1OC2(c3ccccc31)c1cc(I)c(O)c(I)c1Oc1c2cc(I)c(O)c1I	NTMT1 inh 1µM, FH mod inconclusive (no result: OvCa metastasis)
Cc1cc(NS(=O)(=O)c2ccc(NC(=O)COc3cc(C)c(Br)cc3C(C)C)cc2)no1	DRV1 agonist 107
Cc1cc(O)c(C(c2ccccc2)N2CCN(C)CC2)c(=O)n1Cc1ccco1 (stereo not drawn)	none
COc1cc(OC)c(OC)cc1/C=C/c1nc2cc3ccccc3cc2c(=O)n1-c1ccccc1Br	none
CCOc1ccc(-c2nc(CSCC(=O)NCc3ccc(C)cc3)c(C)o2)cc1	NTMT1 inh 79µM
CCc1ccccc1NC(=O)CSc1nnc(COc2ccccc2Cl)o1	DRV1 agonist 69
CCOC(=O)CSc1nc2ccc(NC(=O)c3ccccc3F)cc2s1	DRV1 agonist 107
CS(=O)(=O)Nc1cccc(-c2cc(F)c(S(=O)(=O)N3CCN(S(=O)(=O)c4ccc5c(c4)OCCO5)CC3)cc2F)c1	NTMT1 inh 18µM (no result: DRV1 agonist, OvCa metastasis, FH mod)
